The results in this text go back to PubChem BioAssay (NCI).

Compounds without any hit were thinned out: in the full panel of roughly 83,000, 20% have a hit.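 Values shown are percent growth following 48 h exposure of cells in 96-well plates to a single concentration of compound; below 10 was considered active.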 Values without a mark were called inactive. Activity calls are given as the source filed them.

The experiment has as its system TK-10 renal. The experiment in a line: NCI-60 one-dose screen, 48 h (100 = growth as untreated, 0 = no growth, -100 = all killed). Particulars: 10 µM unless noted. On the procedure:
Growth inhibition of the TK-10 human tumor cell line is measured as a screen for anti-cancer activity. Cells are grown in 96 well plates and exposed to the test compound for 48 hours. Compounds are tested at a single concentration, which is 10^-5 M for most compounds. The reported endpoint is percent growth (GI% or GIPRCNT), where numbers from 0 - 100% represent growth inhibition, and numbers from -100% - 0 represent cell death. For example, a value of 40 represents 60% growth inhibition. A value of 0 means no net growth occurred over the course of the experiment. A value of -40 indicates 40% of cells at the beginning of the experiment died by the end of the experiment. A value of -100 means all cells are dead at the end of the experiment.
NCI-60 Human Tumor Cell Lines Screen was performed using the standard one-dose NCI protocol, which is described in more detail at https://dtp.cancer.gov/discovery_development/nci-60/default.htm.
Compounds with GIPRCNT values below 10 were considered active. Activity score was based on GIPRCNT using the following formula: […]
Score is 0 for GIPRCNT values of 100 or above, 50 for GIPRCNT values of 0, and 100 for GIPRCNT values of -100.
For `Cc1ccc2nc(SCC(=O)Nc3ccc(-c4nc5ccccc5s4)c(Cl)c3)[nH]c2c1`, the growth was 109%.

For `Nc1ccc(N=Nc2ccccc2)cc1[N+](=O)[O-]`, the growth was 82.8%. The same measure for `COC(=O)CC1=C(c2ccc([N+](=O)[O-])cc2)CCC1=O`: 107%. In the case of `C(=C1c2ccccc2-c2ccccc21)c1ccccn1`, the growth is 91.7%. Under `Cc1cn(C(C=O)OC(C=O)CO)c(=O)[nH]c1=O` (stereo not given) stands 103%. Regarding `CCOC(=O)C(Br)=P(c1ccccc1)(c1ccccc1)c1ccccc1`, the growth was 117%. As to `Cc1cc(C)nc(NS(=O)(=O)c2ccc(Nc3nc4nc(SCc5ccccc5)nc(-c5ccc(O)cc5)c4c(=O)[nH]3)cc2)n1`, the growth was 105%. As to `C[C@@H]1CN(c2nc3c(cc2F)c(=O)c(C(=O)O)cn3C(C)(C)C)C[C@H](C)N1`, the growth is 102%. The same measure for `N/C(=N\C(N)=N\c1nc2ccccc2s1)c1ccnc(Cl)c1`: 75.7%. With `COc1cc(/C=C/C(=O)c2c(C)n([O-])c3ccc(Cl)cc3[n+]2=O)cc(OC)c1OC`, the growth was 103%. The same measure for `COC(=O)C1(NC(=O)CNC(=O)OCc2ccccc2)CCCC1`: 99.9%; for `CCOC(=O)c1sc(NC(=O)COc2cccc(/C=C3\CCc4cc(OC)ccc4C3=O)c2)nc1C`: 89.3%.

With `CC(=O)N1N=C(c2ccc(Cl)cc2)CC1c1c(C)nn(-c2ccccc2)c1N(C)Cc1ccccc1` (stereo not given), the growth is 88.5%.

Regarding `COc1ccc2c(c1)C(=Nc1cc(OC)c(OC)c(OC)c1)C(=O)N2`, the growth is 136%. As for `COc1ccc2c(c1)sc1nc(-c3ccc(N(C)C)cc3)cn12`, the growth is 132%.

On to `O=C(NCCCl)NCCN1c2nc3ccccc3cc2Sc2cc3ccccc3nc21`, for which the growth is 99.2%. In the case of `COc1ccc(C2=NN(C(C)=O)C(c3cccc(Nc4ccnc5cc(Cl)ccc45)c3)C2)cc1` (stereo not given), the growth was 58.3%. The same measure for `O=C1NC(=O)/C(=C\c2ccco2)S1`: 102%; for `Cc1cc(C)c(C(=O)c2cccs2)c(C)c1`: 96.2%; for `CNNc1ncnc2c1cnn2-c1ccc(S(N)(=O)=O)cc1`: 102%. Under `C1CCC(C(CC2CCCCN2)C2CCCCC2)CC1` (stereo not given) stands 21.2%; under `O=C(O)C1C(c2ccccc2)c2ccccc2C(O)C1CO` (stereo not given), 102%. For `O=C1/C(=C/c2cccc(Cl)c2)CCc2ccccc21`, the growth was 85.9%. As to `CC1CN(/N=C/c2ccc([N+](=O)[O-])o2)C(=N)O1` (stereo not given), the growth is 105%. Regarding `COC(=O)N/N=C/c1coc2ccc(Cl)cc2c1=O`, the growth is 120%. For `COc1ccc(C2CC(c3ccc4c(c3)OCO4)=NN2C=O)cc1` (stereo not given), the growth is 93.4%. Consider `COc1ccc(C(=O)COc2cccc(/C=C3\COc4ccc5ccccc5c4C3=O)c2)cc1`, for which the growth is 125%. In the case of `COc1cccc(/C=N\NC(=O)c2ccncc2)c1O`, the growth is 41.1%. With `Nc1nc(SCc2cccnc2)c2ncn(C3OC(CO)C(O)C3O)c2n1` (stereo not given), the growth is 99.5%.

In the case of `NS(=O)(=O)c1ccc(-n2ncc3c(NC4CCCCC4)ncnc32)cc1`, the growth was 107%. Under `CCOC(=O)C1=CCC(n2cc(C)c(=O)[nH]c2=O)O1` (stereo not given) stands 118%. `COc1cc(C2CC(C3C(=O)N(C)C(=O)N(C)C3=O)=NN2C=O)cc(OC)c1OC` (stereo not given): the growth was 87.4%. The same measure for `CC(=O)c1ccccc1NC(=O)C(C)(c1ccccc1)c1ccccc1`: 110%; for `CC(=O)OC1Oc2cc(C)c(C)cc2-c2oc(=O)c(-c3ccccc3)cc21` (stereo not given): 13.9%; for `Cc1nn(-c2ccccc2)c2nc(N)c(C3=NCCO3)nc12`: 128%. On to `C[C@@H]1C[C@@H]([C@@H](CC2CC(=O)NC(=O)C2)OC(=O)CC(=O)c2ccccc2)C(=O)[C@@H](C)C1`, for which the growth is 3.61% (active). The same measure for `COc1cccc(/C=C2\Cc3ccccc3C2=O)c1`: 103%.

`COc1ccc(-c2cnc(SCC(=O)Nc3ccc(-c4nc5ccccc5s4)cc3)n2-c2ccc(OC)cc2)cc1`: the growth is 108%. As to `O=C1c2cccc(NCCN=Cc3ccccc3O)c2C(=O)c2c(NCCN=Cc3ccccc3O)cccc21`, the growth is 22.5%.

For the molecule `COc1ccc(CCN2C(=O)CCC3=C2CCCC3=O)cc1OC`, the growth is 114%.
